Measured values taken from PubChem BioAssay (NCI).
Where “and” joins values, the source holds several entries; their conditions need not be identical. Identical values can stand only once. About 83,000 compounds went through this panel and 20% of them were active in at least one assay; those are over-represented in the sample as a whole.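 Note: values are percent growth. 100 is the growth of untreated cells, values between 100 and 0 indicate rising inhibition; between -100 and 0 indicates cell death.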 Calls of active or inactive are those of the source. Rule for the calls: active = growth percent below 10; inactive = the rest.

Key:
Assay in all cases: NCI-60 one-dose screen, 48 h (100 = growth as untreated, 0 = no growth, -100 = all killed)
Details in all cases: 10 µM unless noted
NCI-H23 lung = tested on: NCI-H23 lung
NCI-H226 lung = tested on: NCI-H226 lung
NCI-H322M lung = tested on: NCI-H322M lung
HOP-62 NSCLC = tested on: HOP-62 NSCLC
NCI-H460 lung = tested on: NCI-H460 lung
HOP-92 NSCLC = tested on: HOP-92 NSCLC
NCI-H522 lung = tested on: NCI-H522 lung
A549/ATCC NSCLC = tested on: A549/ATCC NSCLC
786-0 renal = tested on: 786-0 renal
COLO 205 colon = tested on: COLO 205 colon
DU-145 prostate = tested on: DU-145 prostate
K-562 leukemia = tested on: K-562 leukemia
MALME-3M melanoma = tested on: MALME-3M melanoma
MDA-MB-231 breast = tested on: MDA-MB-231 breast
RXF 393 renal = tested on: RXF 393 renal
SF-268 CNS = tested on: SF-268 CNS
SF-295 CNS = tested on: SF-295 CNS
SF-539 CNS = tested on: SF-539 CNS
UACC-257 melanoma = tested on: UACC-257 melanoma
M14 melanoma = tested on: M14 melanoma

Measured: growth

CCOc1ccc2[nH]c(=O)c(C(c3nnnn3CC3CCCO3)N3CCN(Cc4ccccc4)CC3)cc2c1 (stereo not given)
inactive: NCI-H23 lung 76.6% | NCI-H226 lung 73.6% | NCI-H322M lung 101% | HOP-62 NSCLC 102% | NCI-H460 lung 84.7% | HOP-92 NSCLC 54% | NCI-H522 lung 84.7% | A549/ATCC NSCLC 92.7% | 786-0 renal 41.7% | COLO 205 colon 106% | DU-145 prostate 93.6% | K-562 leukemia 111% | MALME-3M melanoma 65% | MDA-MB-231 breast 61.6% | RXF 393 renal 58.7% | SF-268 CNS 55.5% | SF-295 CNS 57.6% | SF-539 CNS 57.6% | UACC-257 melanoma 113% | M14 melanoma 94.3%

CC1(C)CC(=O)C2=C(C1)OC(N)=C(c1nc3ccccc3[nH]1)C2c1ccc(Cl)cc1 (stereo not given)
inactive: NCI-H23 lung 46.5% and 106% | NCI-H226 lung 65.7% and 123% | NCI-H322M lung 51.3% and 101% | HOP-62 NSCLC 87% and 116% | NCI-H460 lung 57% and 112% | HOP-92 NSCLC 54.8% and 119% | NCI-H522 lung 55% and 111% | A549/ATCC NSCLC 64.6% and 115% | 786-0 renal 62.1% and 102% | COLO 205 colon 78.8% and 121% | DU-145 prostate 74% and 99.8% | K-562 leukemia 61.5% and 104% | MALME-3M melanoma 41.8% and 97.3% | MDA-MB-231 breast 79.1% and 105% | RXF 393 renal 55% and 106% | SF-268 CNS 67.8% and 102% | SF-295 CNS 22.9% and 103% | SF-539 CNS 29.3% and 106% | UACC-257 melanoma 97.4% and 109% | M14 melanoma 85.6% and 118%

CC(C)CN1C(=O)/C(=C\C(=O)c2cc3ccccc3oc2=O)c2ccccc21
inactive: NCI-H23 lung 90.5% | NCI-H226 lung 83.5% | NCI-H322M lung 96.7% | HOP-62 NSCLC 97.9% | NCI-H460 lung 103% | HOP-92 NSCLC 104% | NCI-H522 lung 31.5% | A549/ATCC NSCLC 109% | 786-0 renal 105% | COLO 205 colon 26.8% | DU-145 prostate 98.3% | MALME-3M melanoma 59% | MDA-MB-231 breast 87.5% | RXF 393 renal 85.4% | SF-268 CNS 106% | SF-295 CNS 105% | SF-539 CNS 102% | UACC-257 melanoma 106% | M14 melanoma 85%
active: K-562 leukemia 1.97%

Cn1cc(Nc2ncnc(-c3ccc(N4CCCC4)c(C#N)c3)n2)cn1
inactive: NCI-H23 lung 86% | NCI-H226 lung 60.6% | NCI-H322M lung 50.5% | HOP-62 NSCLC 90.3% | NCI-H460 lung 50.1% | HOP-92 NSCLC 97.6% | A549/ATCC NSCLC 83.7% | 786-0 renal 59.8% | COLO 205 colon 72% | DU-145 prostate 66.5% | K-562 leukemia 29.8% | MALME-3M melanoma 74.8% | MDA-MB-231 breast 63.6% | RXF 393 renal 50.8% | SF-268 CNS 71.9% | SF-295 CNS 93.2% | SF-539 CNS 65.2% | UACC-257 melanoma 94% | M14 melanoma 53.5%
active: NCI-H522 lung 8.98%

CSc1ccc(OCc2nc3ccccc3n2-c2cccc(NS(C)(=O)=O)c2)cc1
inactive: NCI-H23 lung 92.3% and 81.1% | NCI-H226 lung 100% and 88.1% | NCI-H322M lung 106% and 105% | HOP-62 NSCLC 114% and 75.1% | NCI-H460 lung 114% and 73.3% | HOP-92 NSCLC 80.1% and 93.1% | NCI-H522 lung 105% and 96.7% | A549/ATCC NSCLC 104% and 87.1% | 786-0 renal 114% and 97.3% | COLO 205 colon 120% and 91.4% | DU-145 prostate 103% and 67.1% | K-562 leukemia 94.4% and 106% | MALME-3M melanoma 95.3% and 84.1% | MDA-MB-231 breast 118% and 57.3% | RXF 393 renal 81.7% and 84.1% | SF-268 CNS 92.4% and 101% | SF-295 CNS 106% and 96.5% | SF-539 CNS 93.2% and 89.5% | UACC-257 melanoma 116% and 107% | M14 melanoma 119% and 81.6%

Cc1cc(C(NC(=O)C2CC3(CC(Nc4cccc5c4C(=O)N(C4CCC(=O)NC4=O)C5=O)C3)C2)c2ccc3c(c2)OC(F)(F)O3)c(O)c2ncccc12 (stereo not given)
inactive: NCI-H322M lung 27.5% | COLO 205 colon 13.2% | DU-145 prostate 17.2% | K-562 leukemia 10.8% | MDA-MB-231 breast 25.2% | RXF 393 renal 23% | SF-268 CNS 14.4%
active: NCI-H23 lung 6.24% | NCI-H226 lung -2.38% | HOP-62 NSCLC -10.9% | NCI-H460 lung 1.76% | HOP-92 NSCLC -1.71% | NCI-H522 lung 2.63% | A549/ATCC NSCLC 9.67% | 786-0 renal -12.8% | MALME-3M melanoma 9.46% | SF-295 CNS 8.11% | SF-539 CNS -24.9% | UACC-257 melanoma -11% | M14 melanoma -30.4%

CN1CCN(C(=O)Oc2cc3c(c4ccccc24)[C@H](CCl)CN3C(=O)c2cc3cc(OCCCN4CCC4)ccc3[nH]2)[C@@H]2CSSC[C@H]21
active: NCI-H23 lung -72% | NCI-H226 lung -22.4% | NCI-H322M lung 2.48% | HOP-62 NSCLC -40.4% | NCI-H460 lung -35.7% | HOP-92 NSCLC -10% | NCI-H522 lung -51.7% | A549/ATCC NSCLC -2.8% | 786-0 renal -89.1% | COLO 205 colon -65.5% | DU-145 prostate -31.6% | K-562 leukemia -4.46% | MALME-3M melanoma -55.1% | MDA-MB-231 breast -9.52% | RXF 393 renal -71.1% | SF-268 CNS -10.3% | SF-295 CNS -7.45% | SF-539 CNS -58.8% | UACC-257 melanoma -21% | M14 melanoma -74.7%

Cc1ccc(/C=C/C(=O)c2ccc(S(=O)(=O)NCCNc3nc(N(C)C)nc(N4CCOCC4)n3)cc2)cc1
active: K-562 leukemia 6.8%
inactive: NCI-H23 lung 95% | NCI-H226 lung 91.7% | NCI-H322M lung 93.7% | HOP-62 NSCLC 114% | NCI-H460 lung 103% | HOP-92 NSCLC 93.2% | NCI-H522 lung 72.3% | A549/ATCC NSCLC 80.4% | 786-0 renal 73% | COLO 205 colon 114% | DU-145 prostate 95.3% | MALME-3M melanoma 108% | MDA-MB-231 breast 85% | RXF 393 renal 85% | SF-268 CNS 79.6% | SF-295 CNS 94.4% | SF-539 CNS 81.7% | UACC-257 melanoma 85.7% | M14 melanoma 95.5%

Nc1nnc(-c2cncc(Br)c2)c(-c2c[nH]c3ccc(Br)cc23)n1
inactive: NCI-H23 lung 70.7% | NCI-H226 lung 76.5% | NCI-H322M lung 78.2% | HOP-62 NSCLC 72.7% | NCI-H460 lung 39.6% | HOP-92 NSCLC 83.3% | NCI-H522 lung 17.9% | A549/ATCC NSCLC 49.2% | 786-0 renal 55.5% | COLO 205 colon 51.3% | DU-145 prostate 85.9% | K-562 leukemia 19.1% | MALME-3M melanoma 74.1% | MDA-MB-231 breast 48.7% | RXF 393 renal 55.6% | SF-268 CNS 77.1% | SF-295 CNS 74.5% | SF-539 CNS 52.3% | UACC-257 melanoma 73.9% | M14 melanoma 44.5%

c1n[nH]cc1-c1nc2ccc3cn[nH]c3c2c2c1CCCC2
inactive: NCI-H23 lung 90.2% | NCI-H226 lung 46.4% | NCI-H322M lung 86.8% | HOP-62 NSCLC 79.9% | NCI-H460 lung 101% | HOP-92 NSCLC 85.2% | NCI-H522 lung 70.7% | A549/ATCC NSCLC 95.1% | 786-0 renal 110% | COLO 205 colon 102% | DU-145 prostate 93% | K-562 leukemia 101% | MALME-3M melanoma 72.9% | MDA-MB-231 breast 58.3% | RXF 393 renal 44.8% | SF-268 CNS 94.1% | SF-295 CNS 89.4% | SF-539 CNS 80.8% | UACC-257 melanoma 100% | M14 melanoma 93.2%

COC(=O)c1cc(C(=O)C(F)(F)F)n2c3ccccc3c3ccccc3c12
inactive: NCI-H23 lung 83.6% | NCI-H226 lung 52.6% | NCI-H322M lung 90.8% | HOP-62 NSCLC 41.1% | NCI-H460 lung 62.1% | HOP-92 NSCLC 59.2% | NCI-H522 lung 96% | A549/ATCC NSCLC 92.8% | 786-0 renal 24.2% | COLO 205 colon 79.7% | DU-145 prostate 96% | K-562 leukemia 82.6% | MALME-3M melanoma 104% | MDA-MB-231 breast 42.4% | RXF 393 renal 69.2% | SF-268 CNS 83.4% | SF-295 CNS 37.2% | SF-539 CNS 67.5% | UACC-257 melanoma 110% | M14 melanoma 87.6%

C#CCCCNCCNc1ccnc2cc(Cl)ccc12
inactive: NCI-H23 lung 72.7% | NCI-H226 lung 70.7% | NCI-H322M lung 92% | HOP-62 NSCLC 79.1% | NCI-H460 lung 83.2% | HOP-92 NSCLC 53.4% | NCI-H522 lung 41.1% | A549/ATCC NSCLC 84.3% | 786-0 renal 58.8% | COLO 205 colon 10.7% | DU-145 prostate 74.5% | K-562 leukemia 19.9% | MALME-3M melanoma 88.8% | MDA-MB-231 breast 66.3% | RXF 393 renal 36.2% | SF-268 CNS 87.7% | SF-295 CNS 48.2% | M14 melanoma 61.3%
active: SF-539 CNS -13.9% | UACC-257 melanoma 0.503%

COc1cc(-c2ccc3ncnc(N4CCc5ccc(Cl)cc54)c3c2)cnc1Cl
inactive: NCI-H23 lung 19.9% | NCI-H226 lung 18.8% | NCI-H322M lung 15.9% | HOP-62 NSCLC 50.2% | NCI-H460 lung 12.4% | NCI-H522 lung 38.6% | A549/ATCC NSCLC 34.7% | 786-0 renal 14.1% | COLO 205 colon 32.1% | DU-145 prostate 10.6% | K-562 leukemia 23.1% | MALME-3M melanoma 34.9% | MDA-MB-231 breast 30.8% | SF-268 CNS 40.2% | SF-295 CNS 35% | SF-539 CNS 24.8% | UACC-257 melanoma 59.2% | M14 melanoma 29.8%
active: HOP-92 NSCLC -0.319% | RXF 393 renal -4.17%

CC(C)(C)C(=O)c1c2c(c3ccc4c5ccccc5ccc4n13)C(=O)c1ccccc1C2=O
inactive: NCI-H23 lung 73.5% | NCI-H226 lung 73.1% | NCI-H322M lung 97.5% | HOP-62 NSCLC 84.6% | NCI-H460 lung 55.9% | HOP-92 NSCLC 104% | NCI-H522 lung 91.5% | A549/ATCC NSCLC 84.9% | 786-0 renal 109% | COLO 205 colon 102% | DU-145 prostate 95.6% | K-562 leukemia 103% | MDA-MB-231 breast 85.7% | RXF 393 renal 105% | SF-268 CNS 101% | SF-295 CNS 99.6% | SF-539 CNS 87.2% | UACC-257 melanoma 105% | M14 melanoma 71.3%
active: MALME-3M melanoma 9.73%
